# High-throughput results as filed in PubChem.
# JMJD2A Tudor inh: blocks the human JMJD2A Tudor domain | AlphaScreen JMJD2A-Tudor / H3K4me3 peptide binding | AID 504339 | Potency, µM (titrated, usually from 114 µM), for the others: top-dose activity change, negative = inhibition, usual class: inhibitors | O75164 | 390,000 tested, 4.4% active; also: % is scaled to controls: 0 for no effect and ±100 for the full control effect; nearly all actives have a fitted effect of over 50% in size
# Sfp PPTase inh: blocks B. subtilis Sfp PPTase activity. Biochemical Sfp PPTase activity, qHTS. Q9F4F7. AID 1490. 310,000 tested, 3.5% active. Potency, µM, for the others: largest response in the series, negative = inhibition, most hits filed as inhibitors;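 also: the enzyme is Sfp with the accession as filed and its product quenches rhodamine fluorescence; 0% = enzyme reaction without inhibitor and -100% = no enzyme wells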
#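 Fluorescence-quenching assay: 15 nM Sfp-PPTase preincubated 15 min at room temperature with compound, then 5 uM rhodamine-CoA and 12.5 uM BHQ-2-labelled YbbR peptide added. Fluorescence (ex 525/em 598 nm) read at start and after 30 min; difference gives rate.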
# HP1b binding inh: HP1-beta chromodomain-methylated histone interaction inhibition | P83916 | AlphaScreen HP1-beta / biotin-H3K9me3 peptide binding | Potency, µM (highest dose often 114 µM), without a hit: at the highest dose activity change, negative = inhibition, actives largely listed as inhibitors | 390,000 tested, 0.56% active | AID 540317; also: nearly all actives have a fitted effect of over 70% in size
#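 HP1-beta protein (50 nM final) preincubated 30 min at room temperature with biotinylated H3(1-18)K9me3 peptide (50 nM) in PBS pH 7.4, 0.01% Tween-20, then compound added for 30 min. AlphaScreen streptavidin donor/nickel chelate acceptor beads (10 ug/mL final), 30 min dark, luminescence read.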
# 12-LOX inh: ALOX12 (human) lipoxygenase inhibition | P18054 | 580,000 tested, 1.1% active | Potency, µM (titrated, usually from 108 µM), inactives show at the top dose activity change, negative = inhibition, usual class: inhibitors | purified 12hLO, xylenol orange hydroperoxide absorbance; also: % is scaled to controls: 0 for no effect and ±100 for the full control effect
# Target sequence (P18054 whole entry, looked up): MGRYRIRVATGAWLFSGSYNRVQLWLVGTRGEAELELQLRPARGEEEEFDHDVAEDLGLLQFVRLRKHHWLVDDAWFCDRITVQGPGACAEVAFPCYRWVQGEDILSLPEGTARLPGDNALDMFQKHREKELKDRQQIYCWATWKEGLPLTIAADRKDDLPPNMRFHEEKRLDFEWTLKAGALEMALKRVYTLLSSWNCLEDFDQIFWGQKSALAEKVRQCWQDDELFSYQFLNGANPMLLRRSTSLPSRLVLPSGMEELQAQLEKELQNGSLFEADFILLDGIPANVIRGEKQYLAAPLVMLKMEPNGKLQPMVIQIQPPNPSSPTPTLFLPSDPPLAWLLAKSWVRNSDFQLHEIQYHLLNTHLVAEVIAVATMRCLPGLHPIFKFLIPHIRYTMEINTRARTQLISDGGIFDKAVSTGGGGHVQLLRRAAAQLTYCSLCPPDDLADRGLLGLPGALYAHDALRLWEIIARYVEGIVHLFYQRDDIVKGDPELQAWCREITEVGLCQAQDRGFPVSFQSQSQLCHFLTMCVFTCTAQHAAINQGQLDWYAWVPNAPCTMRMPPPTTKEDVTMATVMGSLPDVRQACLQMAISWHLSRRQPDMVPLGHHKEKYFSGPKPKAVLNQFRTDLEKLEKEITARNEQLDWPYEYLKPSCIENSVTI
#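 Hydroperoxide product was detected by ferrous iron/xylenol orange as the 573 to 405 nm absorbance ratio. Arachidonic acid at 40 uM (final) was turned over for 30 min at room temperature by 150 nM human 12hLO, pH 7.0 Hepes buffer, after 15 min compound preincubation.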
# BAZ2B inh: blocks human BAZ2B; AlphaScreen BAZ2B-H3K14Ac peptide displacement; Potency, µM (doses to about 114 µM), for the others: top-dose activity change, negative = inhibition, most hits filed as inhibitors; 360,000 tested, 4.4% active; also: % is scaled to controls: 0 for no effect and ±100 for the full control effect; nearly all actives have a fitted effect of over 60% in size
#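 AlphaScreen luminescence quantifies BAZ2B engagement of H3K14Ac peptide; the protein and biotinylated peptide are both at 50 nM final, buffer PBS pH 7.4 with 0.01% Tween-20, all steps at room temperature.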
# G9a inh: blocks human histone lysine methyltransferase G9a; Q96KQ7; G9a H3K9 monomethylation, AlphaScreen, 2 h; Potency, µM (titrated, usually from 102 µM), without a hit: top-dose activity, negative = inhibition, usual class: inhibitors; AID 504332; 350,000 tested, 8.8% active; also: % is scaled to controls: 0 for no effect and ±100 for the full control effect; nearly all actives have a fitted effect of over 75% in size
#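 Quantitative HTS format: methyltransferase activity on a biotin-tagged H3K9 peptide is measured by AlphaScreen, using a rabbit anti-monomethyl-H3K9 antibody with streptavidin donor and anti-IgG acceptor beads. Final levels are 20 nM enzyme, 500 nM peptide, 20 uM SAM; 2 h RT.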
# * marks the source's active call; other numbers are inactive results; ? = inconclusive; · = no result given; [ ] = remark or other dose. Compounds with a hit are over-represented: about 8.7% of the library has one in this group of screens. Calls follow the shape of the dose curve; as a rule, active = well fitted curve in the direction sought with a large enough effect; inconclusive = small, poorly fitted or top-dose-only effect, or another doubt; inactive = no such curve, though single readings can be large; an effect the other way counts as inactive or inconclusive. Potency is read from the fitted curve at half-maximal effect.
SMILES,JMJD2A Tudor inh,Sfp PPTase inh,HP1b binding inh,12-LOX inh,BAZ2B inh,G9a inh
CCNc1nc(NCC)nc(NC(N)=S)n1,-7.7%,-7.3%,16.1%,-24.1%,-4.7%,25.1µM*
COc1nc2cc(C)ccc2cc1-c1noc(-c2cccs2)n1,·,·,·,-0.1%,·,·
COc1ccccc1CCC(=O)N1CCC2(CC1)N=C(c1ccc(C)cc1)NO2,·,·,·,28.4%,·,·
Cc1ccsc1C(=O)N1CCC(N2C(=O)C(OCC3CC3)C23CCCCC3)CC1 (stereo unspecified),·,·,·,36.6%,·,·
CCCCN1C(=O)C2(/C(=C(\O)c3ccc(OC)cc3)C(=O)C(=O)N2CCOC)c2ccccc21 (stereo unspecified),·,·,·,-0.6%,·,·
Fc1ccc2[nH]c3c(c2c1)CN(C(=S)NCc1ccccc1)CC3,?,-24.5%,-18.5%,172.7%,56.2µM*,·
COc1cc2c(c(OC)c1CC=C(C)C)C[C@H](c1ccc(O)cc1O)CO2,56.2µM*,·,-30.9%,-28.2%,·,·
CCc1sc2nc(SCC(=O)Nc3cc(C)on3)n(-c3cccc(OC)c3)c(=O)c2c1C,-14.9%,56.2µM*,26.0%,131.0%,?,-15.3%
O=C(CC1C(=O)NCCN1Cc1ccccc1C(F)(F)F)NC1CCC1 (stereo unspecified),-6.6%,-7.4%,27.3%,5.9%,-13.1%,·
CN(C)CCCn1c(SCC(=O)N2c3ccccc3Sc3ccccc32)nc2ccccc2c1=O,?,?,?,-25.5%,?,39.8µM*
CC(=O)Nc1cccc(/C(C)=N/NC(=S)NC(C)C)c1,-5.8%,2.6%,28.7%,?,-23.3%,-0.4%
Nc1ccc(-c2nc3ccc(C(=O)O)cc3s2)cc1,0.4%,56.2µM*,31.4%,-14.5%,2.1%,39.8µM*
CC(SC(C)c1ccccc1Cl)C(=O)NC(N)=O (stereo unspecified),·,·,·,-7.4%,·,·
O=C(NCC(O)CO)c1csc(Nc2cccc3ccccc23)n1 (stereo unspecified),-26.2%,-18.1%,35.2%,21.2%,?,39.8µM*
N#CCc1nn2c3c(cnc2c1C#N)C(=O)CCC3,-22.0%,-18.2%,-12.9%,3.9%,-27.2%,44.7µM*
CC1=NS(=O)(=O)N(C)C=C1C(=O)OCc1nc(Cc2cccc(C)c2)no1,·,·,·,15.8%,·,·
COc1ccc(CNC(=O)C(C)SCCO)cc1OC (stereo unspecified),·,·,·,-3.6%,·,·
O=C(Cc1ccc(-c2csc(Nc3ccc(F)cc3)n2)s1)N1CCOCC1,·,·,·,31.6µM*,·,·
O=C1Nc2ccccc2CC12CCN2[S+](=O)([O-])c1cccs1 (stereo unspecified),·,·,·,0.5%[176 µM],·,·
O[C@H]1CC[C@@H](Cc2cc(COc3ccccc3)on2)O[C@@H]1CNC1CCOCC1,·,·,·,46.3%[176 µM],·,·
COc1cccc(CNC(=O)N2CCCC(Cn3c(C)nc4cccnc43)C2)c1 (stereo unspecified),·,·,·,8.2%,·,·
COCCSc1ccccc1C(=O)Nc1nncs1,-3.7%,-4.6%,43.0%,?,-18.9%,25.1µM*
CC(=O)c1c(N2CCN(c3ccccc3)CC2)nc(=S)n(-c2ccccc2)c1C,-31.5%,79.4µM*,-0.3%,?,-19.1%,-33.4%[59 µM]
FC(F)(F)c1cnc(SCc2cn3ccsc3n2)c(Cl)c1,·,·,·,-7.8%,·,·
CCn1nc(C)c(CN2CCc3c([nH]c4ccccc34)C2c2ccc(F)c(OC)c2)c1C (stereo unspecified),?,-5.3%,-14.9%,-14.1%,?,50.1µM*
SMILES,JMJD2A Tudor inh,Sfp PPTase inh,HP1b binding inh,12-LOX inh,BAZ2B inh,G9a inh
Cc1ccc(/C=N/n2c(COc3ccccc3)n[nH]c2=S)o1,56.2µM*,44.7µM*,-2.9%,?,-32.7%,12.6µM*
COc1cccc(OC)c1OCCCCN1CCCCC1,39.8µM*,-4.1%,-38.1%,0.0%,50.1µM*,11.2µM*
N#C/C(=C/c1cccc2c1OCCCO2)c1nc(-c2ccccn2)cs1,·,·,·,-0.8%,·,·
CN1CCN(c2nc3c(c(=O)n(C)c(=O)n3C)n2Cc2cccc3ccccc23)CC1,-20.4%,7.8%,5.6%,11.4%,-36.1%,44.7µM*
CC(C)CCNC(=O)c1cnc2n1CCN(Cc1c[nH]c3ccccc13)CC2,·,·,·,29.7%[176 µM],·,·
Cc1ccc(Cl)cc1N1CCN(C(=S)NCCc2ccccc2)CC1,11.2%,-6.6%,49.0%,35.5µM*,1.3%,7.5%
C=CCSC(=S)NC1CCS(=O)(=O)C1 (stereo unspecified),-0.7%,-21.1%,31.3%,-3.2%,8.6%,50.1µM*
C/C(=N/N=C/c1ccc(N(C)C)cc1)c1ccccc1,?,-12.5%,?,-11.2%,?,-13.9%[59 µM]
O=C(CSc1nc2ccccc2c(=O)n1-c1ccccc1)N1CCCCC1,·,·,·,-37.7%,·,·
Cc1ccccc1NC(=O)c1cc(N)ccc1N1CCCCC1,?,-15.9%,-4.7%,-0.5%,?,31.6µM*
COc1ccc(C(=O)COC(=O)c2c(Cl)cccc2Cl)c(OC)c1,·,·,·,-45.1%,·,·
Cc1ccc(C(=O)O)cc1F,·,·,·,-3.5%,·,·
Cc1ccccc1OCc1nc(C2CN(C(=O)NCc3ccccc3)C2)no1,·,·,·,0.9%,·,·
CCOC(=O)CC(=O)c1[nH]c(C)c(C(=O)OCC)c1C,-11.3%,5.1%,44.5%,-4.7%,79.4µM*,-26.9%
CCn1cnc2c1c(=O)n(CC(=O)Nc1ccc(OC(F)(F)F)cc1)c(=O)n2Cc1ccccc1,·,·,·,-12.5%,·,·
CC(C)C[C@H]1CNC(=S)N1C[C@H]1CCCN1C[C@H](Cc1ccc(O)cc1)N1C[C@H](Cc2ccc(O)cc2)N(CCc2ccccc2)C1=S,·,·,·,44.7µM*,·,·
COCCN(CCOC)Cc1c(O)ccc2c1O/C(=C\c1ccco1)C2=O,-22.6%,39.8µM*,-23.8%,?,70.8µM*,4.47µM*
O=C(NCC1CCCO1)c1cc(S(=O)(=O)N2CCCCC2)ccc1Cl (stereo unspecified),-8.4%,·,35.5%,-15.3%,56.2µM*,8.0%[12.7 µM]
CCC(c1cccs1)N1C(=O)[C@H]2CN(S(=O)(=O)c3cccc(OC)c3)C[C@H]2C1=O (stereo partly specified),·,·,·,-18.3%,·,·
Cc1ccccc1S(=O)(=O)/N=C(/c1ccccc1)N1CCOCC1,31.6µM*,2.7%,-9.3%,-3.9%,-8.2%,·
CSC1=C(C#N)C(c2cccs2)CC(=O)N1C (stereo unspecified),·,0.9%,·,·,-1.7%,?
COc1ccc2[nH]c(C(=O)O)c(CCNC(C)=O)c2c1,-17.5%,11.8%,37.5%,?,-1.8%,6.3%
